Screening results from PubChem BioAssay.
Many of the other results were omitted from the sample, so hits are more common in it than they were.
Pf Dd2 inh: blocks in vitro growth of P. falciparum Dd2 | P. falciparum Dd2 growth, SYBR Green, 72 h | Potency, µM (highest dose often 28.9 µM), inactives show at the top dose activity, negative = inhibition, hits mostly inhibitors | hit rate 4.3% among 120,000; active means well fitted inhibition curve with a large enough effect;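 further: plate controls were DMSO vehicle for no effect and reference drug for full effect; nearly all actives have a fitted effect of over 65% in size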
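Infected erythrocytes (Dd2, 0.3% parasitemia, 2.5% hematocrit final) are added to compound in RPMI-1640/Albumax II medium, grown 72 h at 37C in low oxygen, then lysed with saponin/Triton-X containing SYBR Green and read by fluorescence.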
* = called active by the depositor; i = inactive; [ ] = remark or other dose. Potency means the concentration at half of the fitted maximal effect.

SMILES | Pf Dd2 inh
Fc1cccc(-c2nnn3c2nc(NCCc2ccccc2)c2ccccc23)c1 | 19%
Cc1ccc(C)c(C(=O)N2C[C@@H](F)C[C@H]2C(=O)N2CCCCC2)c1 | 19%
CCOC(=O)c1c(C)oc2ncnc(Nc3cccc(C(F)(F)F)c3)c12 | 29%
CN1CC2(CCN(Cc3cccn3C)CC2)CC1C(=O)N1CCOCC1 (stereo unspecified) | -26%
Cn1nccc1C(=O)N1CCOc2ccc(CN3CCc4ccccc4C3)cc2C1 | -7%
O=S(=O)(NCCc1noc(-c2ccncc2)n1)c1ccc(F)cc1 | -21%
CCc1c(C)sc2c1CCN(Cc1ccccc1F)C2c1ccccc1 (stereo unspecified) | 3.2µM*
O=C(CC1CCc2ccccc21)N1CCN(S(=O)(=O)N2CCCC2)CC1 (stereo unspecified) | -4%
O=C(c1ccc(Cl)cc1)N1CC2(CCN(CC3CC3)C2)Cc2ccccc21 (stereo unspecified) | 6.3µM*
COc1ccc(NC(=O)c2c(NCc3cccc(F)c3)sc3c2CCCC3)c(OC)c1 | 8.9µM*
Cc1ccc(-n2nc(C(=O)N3CCN(c4ccccc4F)CC3)c(=O)n(C)c2=O)cc1 | 3%
c1ccc(Nc2cnc3ccc(N4CCOCC4)nn23)cc1 | i
COc1ccc(NC(=O)OC[C@H]2C[C@@H]3CCN2C[C@@H]3c2cc(C3CCCC3)nc(-c3ccncc3)n2)cc1 | 1.8µM*
O=C1Nc2ccc(-c3ccc(Cl)cc3)cc2C(=O)N2CCN(C(=O)NC3CCCCC3)C[C@H]12 | i
OCc1ccc(CN[C@H]2[C@H](O)[C@@H](N3CCC(Cc4ccccc4)CC3)[C@@H]3OC[C@H]2O3)o1 | i
CC(C)(C)c1ccc(OCc2nc3ccccc3n2CCOc2ccccc2)cc1 | -21%
Cc1nn(-c2ccc(N3CCOCC3)nn2)c(C)c1CCC(=O)NCc1ccc(OC(C)C)cc1 | i
O=C(O)c1ccc2c(c1)N(C(=O)c1ccc(F)cc1)CC2 | -8%
COC(=O)N1CCc2nc(C3CC3)nc(-c3ccc(Cl)cc3)c2C1 | -23%[44.1 µM]
Cc1ccsc1C(=O)N1CCOc2ccc(CN3CCc4ccccc4C3)cc2C1 | 7.9µM*
COc1ccc(-n2nc(C3CCN(C(=O)c4ccccc4)CC3)[nH]c2=O)cc1 | -21%
CCOc1ccc(CN(CCc2ccc3c(c2)OCO3)Cc2cccc(Br)c2)cc1 | 3%
CS(=O)(=O)N1C[C@H]2CCN(Cc3ccc(F)cc3Cl)C[C@H]21 | i
CCS(=O)(=O)N1C[C@@H](COC)[C@H](C(N)=O)C1 | 9%
CCN(CC)C(=O)NCc1cccnc1N1CCN(c2ccccn2)CC1 | -20%
SMILES | Pf Dd2 inh
CNC(=O)[C@@H]1CN(C(=O)c2cc(C)on2)C[C@H]1c1nc(COC)no1 | -6%
O=C1NCCC[C@@H]1NC(=O)[C@H]1CN(C(=O)c2cccc(F)c2)CCN1C(=O)c1cccnc1 | -15%
CC(=O)N1CCc2cc(S(=O)(=O)NC(CC(C)C)C(=O)NCCc3cccc(C)c3)ccc21 (stereo unspecified) | i
NC1CCCN(Cc2ccccc2F)C1 (stereo unspecified) | -20%
CN(CC1CCOCC1)C(=O)c1ccc(F)c(Cl)c1 | 26%
Cc1cccc(Cn2c(SCc3ccc(C(=O)NC4CCCCC4)cc3)nc3ccncc32)c1 | -16%
Cc1ccc(-n2nc(C(=O)N3CCN(c4cc(Cl)ccc4C)CC3)c3c4ccccc4n(C)c3c2=O)cc1 | 6%
CCOc1ccc2c(c1)c(=O)c(S(=O)(=O)c1ccc(CC)cc1)cn2Cc1cccc(Cl)c1 | 10µM*
COc1ccc2c(c1)C1(CCN(S(=O)(=O)c3ccc4c(c3)CC(=O)N4C)C1)C(=O)N2C (stereo unspecified) | 2.5µM*
CCc1cccc(-n2c(=O)c3cccnc3n2CC(=O)NCc2ccccc2)c1 | 1µM*
Cc1ccc(CN2C(=O)C3(CCOCC3)CC2c2nnnn2C(C)(C)C)cc1C (stereo unspecified) | 17%
CCN1CCN(CCNC(=O)CN2CCCc3nc(C4CC4)ncc3C2=O)CC1 | -25%
O=c1cc(CN2CCCn3nc(CO)cc3C2)nc2sc(C3CC3)nn12 | -21%
Cc1ccc(NC(=O)C2CCCN(c3ncnc4onc(-c5ccc(F)cc5)c34)C2)c(Cl)c1 (stereo unspecified) | -11%
CC(=O)N1CCc2c(sc3c2c(=O)n(-c2cccc(Cl)c2C)c(=O)n3Cc2ccccc2C)C1 | 8.9µM*
O=C(NCCc1ccccc1)c1cc(-c2ccc(Br)cc2)on1 | i
O=C(Nc1ccccc1)N1CCC(CCNC(=O)C2(c3ccccc3)CC2)CC1 | i
O=C(O)C1CCCN(Cc2ccccc2OCCCN2CCOCC2)C1 (stereo unspecified) | -1%
Cc1nc(C2CCCC2)cc([C@H]2CN3CC[C@H]2C[C@@H]3CNC(=O)CCCC(=O)O)n1 | i
CCc1nc2c(c(-c3ccc(Cl)cc3)n1)CN(Cc1cccc3ccccc13)CC2 | -1%
COc1ccc(NC(=O)c2ccco2)cc1NC(=O)COc1ccc(Cl)cc1C | 16%
CC(C)CN1CCn2nc(CNC(=O)N3CCN(C)CC3)cc2C1 | -10%
Cc1cc2oc(C(=O)Nc3ccc(S(=O)(=O)N(C)Cc4ccccc4)cc3)cc(=O)c2cc1C | 49%
c1ccc(-c2noc(-c3cncnc3Nc3ccc4c(c3)OCCO4)n2)cc1 | i
COc1ccc(Cl)cc1NC(=O)c1oc2ccc(S(=O)(=O)N3CCCCC3)cc2c1C | 41%
SMILES | Pf Dd2 inh
O=C(c1ccncc1)N1CCCCC1c1noc(COc2ccc(F)cc2)n1 (stereo unspecified) | 5%
Cc1ccc(CN2CCc3nn(C)c(=O)n3CC2)o1 | 7%
COCCN(C)C[C@@H]1CN(C(=O)c2cccc3c(C)c(C)[nH]c23)C[C@@H]1CO | -16%
COc1ccc(CNC(=O)CC[C@]23CC[C@](C)(O)C[C@H]2C(C)(C)C[C@@H]3NC(=O)CC(C)(C)C)cc1 | i
COCC(=O)NC[C@H]1C[C@@H]2CCN1C[C@@H]2c1cc(-c2ccccc2OC)nc(C)n1 | i
CN(C)CCNC(=O)C1CC(=O)N(c2n[nH]c3ccccc23)C1 (stereo unspecified) | -11%
O=C(Cc1cccnc1)N1[C@H]2CC[C@@H]1c1cnc(-c3ccc(F)cc3)nc1C2 | -15%
CC(=O)N1CCc2c(sc3c2c(=O)n(-c2ccccc2)c(=O)n3Cc2cccc(C(F)(F)F)c2)C1 | 10µM*
CCOc1ccc2c(c1)c(=O)c(S(=O)(=O)c1ccc(C)cc1)cn2CC(=O)Nc1ccc(C)cc1 | i
CCc1ccccc1NC(=O)N1C[C@@H](F)C[C@H]1C(=O)N1CCc2ccccc2C1 | 3.2µM*
CCc1cccc(-n2c(=O)c3cccnc3n2CC(=O)NCc2ccc(C)cc2)c1 | 1.1µM*
CCOc1ccc(CN(CCc2ccc3c(c2)OCO3)Cc2ccc(CC)cc2)cc1 | -14%
CC(C)CC(=O)N1CCC(N2CC(OCC3CC3)C23CCOCC3)CC1 (stereo unspecified) | -20%
OC1(c2csc(CN3CCN(c4ccccn4)CC3)n2)CCN(CC2CCCCC2)CC1 | -8%
Cc1noc([C@@H]2CN(C(=O)c3ccc4ncccc4c3)C[C@H]2CO)n1 | 3%
COCCn1c(=O)n([C@H]2CCCN(C(=O)c3cc(F)ccc3F)C2)c2ncccc21 | 4%
COc1ccccc1C(=O)N1CCC2(CC1)c1nccn1-c1ccccc1CN2CC(C)C | 0.89µM*
C#C[C@H]1CN2CC[C@H]1C[C@@H]2CNCc1ccc(C(C)C)cc1 | i
CN(Cc1ccc(-c2ccccc2)cc1)Cc1cccc(F)c1 | -11%[44.1 µM]
COc1cccc(NC(=O)c2ccc3c(c2)N(C)C2CCCN2C3=O)c1 (stereo unspecified) | -13%
Cc1nc(-c2cccs2)cc([C@H]2CN3CC[C@H]2C[C@@H]3COC(=O)NC2CCCCC2)n1 | i
COCCOc1ncccc1-c1noc([C@@H]2CCCN2C2CCN(C(C)=O)CC2)n1 | i
